Bioassay records (PubChem BioAssay)
Most compounds without a hit are left out; they make up all but 3.1% or so of the library.
PLK1 PBD inh: PLK1 (human) polo-box domain binding inhibition; Plk1 PBD binding of FITC phosphopeptide, fluorescence polarization; Potency, µM, without a hit: max response, negative = inhibition, most hits filed as inhibitors; actives 2.8% (n = 360,000); also: potency is read from the fitted curve at half-maximal effect; series mostly up to about 57 µM; nearly all actives have a fitted effect of over 65% in size
VDR inh: inhibitors of human vitamin D receptor; P11473; VDR-SRC2-3 peptide fluorescence polarization, 2 h; Potency, µM, without a hit: max response, negative = inhibition, actives largely listed as inhibitors; actives 0.93% (n = 400,000); AID 504847; also: potency is read from the fitted curve at half-maximal effect
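Two reagent solutions held at 4 deg C in the dark were dispensed, compounds pinned at 23 nl, and the mixture incubated 2 h at room temperature. Read-out: fluorescence polarization of VDR–SRC2-3 peptide binding.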
GLS inh: blocks human kidney-isoform glutaminase activity; O94925; GLS enzymatic activity, qHTS titration; Potency, µM (top dose mostly 45.5 µM), for the others: at the top dose activity change, negative = inhibition, hits mostly inhibitors; actives 0.21% (n = 410,000); also: potency is read from the fitted curve at half-maximal effect
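Compounds were pin-transferred onto hKGA, after which L-glutamine (1 mM solution) and a detection mix of glutamate oxidase, HRP and Amplex Red were added. Initial and 30 min RT fluorescence reads were collected.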
KAT2A inh: inhibitors of human GCN5L2 histone acetyltransferase; Potency, µM (titrated, usually from 58.9 µM), without a hit: top-dose activity change, negative = inhibition, hits mostly inhibitors; actives 0.21% (n = 390,000); GCN5L2 HAT assay, ThioGlo1 CoA-SH fluorescence; Q92830; also: potency is read from the fitted curve at half-maximal effect
Target sequence (Q92830 whole entry, looked up): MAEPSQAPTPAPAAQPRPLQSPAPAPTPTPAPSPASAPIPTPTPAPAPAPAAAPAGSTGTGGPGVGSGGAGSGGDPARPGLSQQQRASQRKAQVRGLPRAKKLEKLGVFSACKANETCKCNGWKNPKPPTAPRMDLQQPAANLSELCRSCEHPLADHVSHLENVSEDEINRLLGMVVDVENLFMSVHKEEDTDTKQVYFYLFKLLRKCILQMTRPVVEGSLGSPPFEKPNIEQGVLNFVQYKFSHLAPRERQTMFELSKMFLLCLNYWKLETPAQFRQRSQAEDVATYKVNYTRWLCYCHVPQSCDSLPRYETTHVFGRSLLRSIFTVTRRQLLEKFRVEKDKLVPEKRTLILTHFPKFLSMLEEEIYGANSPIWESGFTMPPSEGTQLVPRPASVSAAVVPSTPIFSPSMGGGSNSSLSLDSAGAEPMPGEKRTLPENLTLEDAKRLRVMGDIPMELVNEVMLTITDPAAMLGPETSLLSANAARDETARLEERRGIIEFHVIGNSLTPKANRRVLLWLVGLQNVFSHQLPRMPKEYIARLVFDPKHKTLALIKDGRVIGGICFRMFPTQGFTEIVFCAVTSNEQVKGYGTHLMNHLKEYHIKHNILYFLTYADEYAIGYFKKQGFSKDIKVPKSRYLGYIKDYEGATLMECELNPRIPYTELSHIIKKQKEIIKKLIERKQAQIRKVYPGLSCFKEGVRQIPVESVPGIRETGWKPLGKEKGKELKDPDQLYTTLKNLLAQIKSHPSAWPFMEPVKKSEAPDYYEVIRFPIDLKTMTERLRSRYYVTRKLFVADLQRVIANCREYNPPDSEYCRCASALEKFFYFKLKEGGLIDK
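Preincubate 20nM GCN5L2 with compound 15 min, RT → add 50uM ThioGlo1 + 75uM H3(1-25) + 70uM acetyl-CoA → read fluorescence 0 and 20 min. Primary qHTS; fluorescent artifacts likely.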
PI4K2A inh: PI4K2A (human) kinase inhibition. Q9BTU6. purified PI4K2A, ADP-Glo luminescence, 1 h; active compounds read low. actives 0.13% (n = 420,000). activity change, negative = inhibition, % at 76.9 µM; in the data active = activity change below about -50%; inconclusive = mostly about -30% to -49%;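 also: -100% = wells without enzyme as full effect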
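Compounds are screened against recombinant PI4K2A using PI as substrate and ATP, the latter dispensed at 300 microM. Reactions run one hour at ambient temperature before ADP-Glo detection; full inhibition defined by wells lacking enzyme.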
Active calls of the source: *; ? = inconclusive; . = no result shown. Unless noted, calls follow the shape of the dose curve; as a rule, active = well fitted curve in the direction sought with a large enough effect; inconclusive = small, poorly fitted or top-dose-only effect, or another doubt; inactive = no such curve, though single readings can be large; an effect the other way counts as inactive or inconclusive. Unless noted, % is scaled to controls: 0 for no effect and ±100 for the full control effect.

SMILES	PLK1 PBD inh	VDR inh	GLS inh	KAT2A inh	PI4K2A inh
O=C(CCSC1=NCCCN1)c1ccc(F)cc1	?	70.8µM*	34.7%	.	0.4
Cc1cc(SCC(=O)c2cccc([N+](=O)[O-])c2)nc(=O)[nH]1	21.2µM*	?	-1.1%	-27.0%	-6.1
O=C(OC12CCCN(C1)/C(=C/c1ccc(Cl)cc1)C2)c1ccc(F)cc1 (centres undefined)	.	.	.	.	-2.8
CC1=CC(=O)CC(C)(C)C1(O)/C=C/C(C)=C/C(=O)O (centres undefined)	2.3%	-1.8%	-3.3%	-0.8%	2.2
CCc1nn(CC(=O)NC(C)CCc2ccccc2)c(=O)c2cc3occc3n12 (centres undefined)	23.8µM*	?	6.2%	1.7%	8.5
Cc1cc(/C=C2/NC(=O)N(Cc3ccccc3F)C2=O)c(C)n1C	29.9µM*	-19.9%	73.4%	-1.5%	3.5
COC(=O)NC1C=CCCC1C(C)=O (centres undefined)	.	2.4%	.	.	.
CCC(=O)N[C@@H]1CC(C(C)(C)NC(=O)CC)CC=C1C (some centres undefined)	29.9µM*	?	10.3%	0.5%	1.7
COc1ccc(NC(=O)COC(C)=O)cc1Cl	26.7µM*	-6.0%	10.2%	-4.8%	-1.2
COc1cccc(NC(=O)c2cn(C3CCCCC3)c(=O)c3c2c2ccccc2n3C)c1	.	-10.2%	-0.4%	-4.3%	0.4
COc1ccc(/C=C2/C(=O)ON=C2C)cc1Cl	2.12µM*	?	?	1.6%	0.0
C[C@H](CN1CCCC1)C(=O)c1ccc(C(F)(F)F)cc1	.	.	-7.7%	.	-0.8
COc1cccc(NC(=O)Cn2c(=O)n(Cc3ccc(C(=O)NCc4ccc5c(c4)OCO5)cc3)c(=O)c3ccccc32)c1	.	-16.9%	-19.7%	4.0%	-1.5
Nc1nc(-c2ccc(NC(=O)c3ccco3)cc2)cs1	-19.5%	15.6%	3.8%	-7.4%	-3.0
CCOC(=O)C1CCN(S(=O)(=O)c2ccc3c(c2)N(C(C)=O)CC(C)S3)CC1 (centres undefined)	18.9µM*	?	2.6%	5.2%	0.0
Clc1cc(Cl)cc(CNC2CCC23CCCCC3)c1 (centres undefined)	.	.	.	.	-0.2
CC(Cc1n[nH]c(=S)n1N)c1ccccc1 (centres undefined)	26.7µM*	-6.5%	30.3%	14.8%	4.8
COC(=O)c1cc(S(N)(=O)=O)ccc1OC	.	.	.	.	2.6
CCOC(=O)CC[C@@H]1CC[C@]2(CCCN(C(=O)c3ccccc3)C2)O1	.	.	.	.	-2.1
CC(C)=CCC[C@@]1(C(=O)O)[C@@H]2C/C=C(\C)CC/C=C(\C)CC[C@H]1[C@]1(CC2)CO1	.	.	.	.	-10.3
Cc1ccc(S(=O)(=O)SCCCSS(=O)(=O)c2ccc(C)cc2)cc1	2.38µM*	50.1µM*	15.3%	.	-1.2
O=C(CNS(=O)(=O)c1ccc([N+](=O)[O-])cc1)N/N=C\c1ccc(O)cc1	-0.9%	5.3%	19.0%	0.5%	2.5
CC(C)(C)N(Cc1ccc2c(c1)OCO2)C(=O)/C=C\S(=O)c1ccccc1 (centres undefined)	?	70.8µM*	18.4%	.	-4.9
CCOC(=O)N1CCN(c2nc(-c3ccco3)cc(C(F)(F)F)n2)CC1	-11.0%	-4.5%	-4.0%	3.98µM*	-0.4
O=S(=O)(O)c1cc(O)c2c(O)c(N=Nc3cc(Cl)ccc3O)c(S(=O)(=O)O)cc2c1	23.8µM*	?	25.0%	-10.6%	-52.6*
SMILES	PLK1 PBD inh	VDR inh	GLS inh	KAT2A inh	PI4K2A inh
O=C(Nc1ccccc1)c1ccc(C(=O)Nc2ccccc2)nc1	18.9µM*	-10.8%	-22.0%	0.2%	-10.5
CCc1ccc(CCNC(=O)OC2CC3CC2[C@H]2CCCCN2[C@H]3C)cc1 (some centres undefined)	.	.	.	.	0.6
N/C(=N\OC(=O)c1ccccc1)c1ccccn1	-5.6%	-9.5%	-0.4%	11.4%	-67.4*
O=C1NN(c2ccccc2)C(=O)/C1=C\c1ccc2c(c1)OCO2	26.7µM*	-9.6%	-25.8%	-7.4%	-5.2
COc1cccc(CNC(=O)Cn2c(=O)cc(C(F)(F)F)c3c(C)nn(C)c32)c1OC	.	2.7%	-1.5%	-6.4%	7.1
CC(=O)Nc1ccc(Nc2nc(-c3sc(NC(C)=O)nc3C)cs2)cc1	23.8µM*	31.6µM*	43.7%	-14.9%	4.7
